According to PubChem BioAssay AID1259415 (National Center for Advancing Translational Sciences (NCATS), 2018):
About 18,000 (4.4%) of roughly 410,000 compounds were called active. Roughly 7% stayed inconclusive and do not appear here. The sample as a whole holds a higher share of actives than the screen did. Unmarked numbers belong to inactive results. No stated cut-off is given here; in the data, active means activity change below about -60%; inconclusive means no clear call, values can overlap the other calls; inactive means above about -39%.

Assay: qHTS Assay for inhibitors of the human cytomegalovirus (HCMV)
Details: HFF cells, HCMV-luciferase reporter, 72 h; at 57.5 µM; stronger effect = lower value
In short: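 HFF cells seeded 16 h at 37C, treated with compounds, infected with luciferase-reporter HCMV at MOI 1 PFU/cell; luciferase read at 72 h post infection, normalized to buffer-only and Salinomycin controls.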
On the % scale 0 is the no-effect control and ±100 the full control effect.

**Q.** Which activity change, negative = inhibition does the source give for `Cc1ccc(C(=O)Nc2ccc3[nH]c(=O)c(=O)[nH]c3c2)cc1` here?
**A.** -0.693%

**Q.** Which activity change, negative = inhibition does the source give for `Cc1nc2ccccc2nc1N/N=C/c1ccc(O)cc1O` here?
**A.** -86.2% (active)

**Q.** For `CC(C)(C)c1cc(C(=O)NN)n(Cc2ccc(Cl)cc2Cl)n1`, which activity change, negative = inhibition is on record?
**A.** -79.4% (active)

**Q.** With `CN(c1ccc(C(=O)N2CCc3ccccc3C2)cc1)S(C)(=O)=O` as the compound, how does the activity change, negative = inhibition read?
**A.** 5.34%

**Q.** With `Cc1ccc(S(=O)(=O)N2CCc3cc(C(=O)Nc4ccc(Cl)cc4C)ccc32)cc1` as the compound, how does the activity change, negative = inhibition read?
**A.** 0.154%

**Q.** Which activity change, negative = inhibition does the source give for `Cc1cccc(NC(=O)Cn2c(=O)n(CCC(C)C)c(=O)c3cccnc32)c1` here?
**A.** 28.9%

**Q.** Which activity change, negative = inhibition does the source give for `COc1ccc(CNC(=O)c2ccc(NC(=O)N3CC4CCCN4c4ccccc43)cc2)cc1` (stereo not drawn) here?
**A.** -1.77%

**Q.** Which activity change, negative = inhibition does the source give for `CC(C)(C)[C@H]1C=C(C(=O)NCc2ccccc2)O[C@@H](OCc2ccc(CO)cc2)C1` here?
**A.** -2.88%

**Q.** With `Cc1cc(F)ccc1NS(=O)(=O)c1ccc(-n2cccn2)cc1` as the compound, how does the activity change, negative = inhibition read?
**A.** -27.3%

**Q.** For `O=C(NCc1nnnn1-c1ccc(Cl)cc1)c1ccc2c(c1)OCO2`, which activity change, negative = inhibition is on record?
**A.** 21%

**Q.** With `COc1ccc(-c2nc(C)c(CCNC(=O)c3ccc(C(F)(F)F)cc3)s2)cc1OC` as the compound, how does the activity change, negative = inhibition read?
**A.** 14.8%

**Q.** For `Cn1cc(C(=O)c2ccc(Cl)cc2Cl)cc1C(=O)NN`, which activity change, negative = inhibition is on record?
**A.** -23.5%

**Q.** Which activity change, negative = inhibition does the source give for `CN1CCN(C(CNC(=O)c2ccccc2F)c2ccc3c(c2)OCO3)CC1` (stereo not drawn) here?
**A.** 12.6%

**Q.** For `O=C(CSc1nccn1C1CCCC1)Nc1cc(C(F)(F)F)ccc1Cl`, which activity change, negative = inhibition is on record?
**A.** -87.5% (active)

**Q.** For `CCOc1ccc(CCN2C(=O)C(=O)N([C@@H](CC(C)C)CN3CCC[C@H]3CN3C(=O)C(=O)NC[C@@H]3Cc3ccccc3)C[C@@H]2CC(C)C)cc1`, which activity change, negative = inhibition is on record?
**A.** -7.85%

**Q.** For `COc1ccc(OC)c(-c2nc(C(N)=O)c3c(n2)n(-c2ccc4c(c2)OCO4)c(=O)n3C)c1`, which activity change, negative = inhibition is on record?
**A.** 3.83%

**Q.** With `C[C@H](CO)N1C[C@H](C)[C@H](CN(C)C(=O)c2ccncc2)OCc2ccccc2-c2c(n(C)c3ccccc23)C1=O` as the compound, how does the activity change, negative = inhibition read?
**A.** -0.378%

**Q.** With `C=CCSc1nc(N)cc(=O)[nH]1` as the compound, how does the activity change, negative = inhibition read?
**A.** -24.3%

**Q.** For `CC(=O)c1ccc(S(=O)(=O)N2CCN(c3nc4c(C)c(C)ccc4cc3C#N)CC2)cc1`, which activity change, negative = inhibition is on record?
**A.** -87.3% (active)

**Q.** With `CCOC(=O)CNC(=O)N1Cc2cc(N3CCCCC3)ccc2-n2nncc2C1` as the compound, how does the activity change, negative = inhibition read?
**A.** -62.1% (active)

**Q.** Which activity change, negative = inhibition does the source give for `CCOC(=O)c1ccccc1NC(=O)c1nn(-c2ccc(OC)c(Cl)c2)c(=O)c2c1c1ccccc1n2C` here?
**A.** 11.6%

**Q.** For `O=C(NCCc1ccc(F)cc1)c1ccc2nccnc2c1`, which activity change, negative = inhibition is on record?
**A.** 104%

**Q.** With `COc1ccc(S(=O)(=O)N2CCN(C(=S)NCC3CCCO3)CC2)cc1OC` (stereo not drawn) as the compound, how does the activity change, negative = inhibition read?
**A.** 4.06%

**Q.** With `OCC1(CCc2ccccc2)CCN(Cc2ccc3nsnc3c2)CC1` as the compound, how does the activity change, negative = inhibition read?
**A.** 13.2%

**Q.** For `CSc1ncnc2sc(C)c(C)c12`, which activity change, negative = inhibition is on record?
**A.** -17.9%

**Q.** With `CC(=O)Nc1cccc(NC(=O)c2ccc3c(c2)CCN3S(C)(=O)=O)c1` as the compound, how does the activity change, negative = inhibition read?
**A.** 40.6%

**Q.** Which activity change, negative = inhibition does the source give for `CC(=O)N1CCCc2cc(S(=O)(=O)N3CCC(C(=O)NCc4ccc(C)cc4)CC3)ccc21` here?
**A.** -4.1%

**Q.** With `CCOC(=O)C1CCN(C(=O)Nc2cccc(OC)c2)CC1` as the compound, how does the activity change, negative = inhibition read?
**A.** 5.16%

**Q.** For `Cc1ccc(Cl)cc1NC(=O)C1CCN(S(C)(=O)=O)CC1`, which activity change, negative = inhibition is on record?
**A.** 22%

**Q.** For `O=C(CCn1nnc2ccccc21)OCC(=O)c1ccc([N+](=O)[O-])cc1`, which activity change, negative = inhibition is on record?
**A.** 2.27%

**Q.** For `COc1ccc(OC)c(-c2noc(N3CCN(c4cc(Cl)ccc4C)CC3)n2)c1`, which activity change, negative = inhibition is on record?
**A.** -0.0922%

**Q.** For `COc1ccc(CNC(=O)c2cc3cccc(OC)c3oc2=O)cc1`, which activity change, negative = inhibition is on record?
**A.** -88.7% (active)

**Q.** With `CC(C)C(c1nnnn1Cc1ccccc1)N1CCC(C(N)=O)CC1` (stereo not drawn) as the compound, how does the activity change, negative = inhibition read?
**A.** 55.3%

**Q.** For `Cc1nn2c(=O)cc(COC(=O)c3ccccc3NC(=O)COc3ccccc3C)nc2s1`, which activity change, negative = inhibition is on record?
**A.** 31.1%

**Q.** Which activity change, negative = inhibition does the source give for `COc1ccc(-c2noc(-c3ccc(N4CCN(c5ccccc5)CC4)c([N+](=O)[O-])c3)n2)cc1OC` here?
**A.** 14.1%

**Q.** With `Cc1cc(NC(=O)CCC(=O)N(CC(=O)NCC2CCCO2)c2ccccc2)no1` (stereo not drawn) as the compound, how does the activity change, negative = inhibition read?
**A.** -24.8%

**Q.** Which activity change, negative = inhibition does the source give for `CC(C)C(=O)Nc1nc2c(s1)CC(C(C)(C)C)CC2` (stereo not drawn) here?
**A.** 36.6%

**Q.** Which activity change, negative = inhibition does the source give for `Cc1cccc(OCC(=O)N(Cc2ccc(C(C)C)cc2)Cc2ccco2)c1C` here?
**A.** -2.95%

**Q.** For `COc1ccc(N2CCN(c3nc(-c4ccccc4F)nc4ccccc34)CC2)cc1`, which activity change, negative = inhibition is on record?
**A.** -30%

**Q.** With `O=C(c1ccco1)N1CCN(C(=O)C2c3ccccc3Oc3ccccc32)CC1` as the compound, how does the activity change, negative = inhibition read?
**A.** -21.7%

**Q.** Which activity change, negative = inhibition does the source give for `N#Cc1ccc(CC(O)c2nc(C(=O)Nc3ccccc3)cs2)cc1` (stereo not drawn) here?
**A.** -100% (active)

**Q.** Which activity change, negative = inhibition does the source give for `O=c1[nH]c2ccccc2n1C1CCN(C(c2ccccc2)c2nnnn2Cc2ccccc2)CC1` (stereo not drawn) here?
**A.** -93.7% (active)

**Q.** With `CC(=O)/C(=N\Nc1ccc(Cl)cc1Cl)Sc1cccc2cccnc12` as the compound, how does the activity change, negative = inhibition read?
**A.** -103% (active)
